# Compound activity as filed in PubChem.
# Most compounds without a hit are left out; they make up all but 3% or so of the library.
# GCN5L2 inh – inhibitors of human GCN5L2 histone acetyltransferase; Q92830; GCN5L2 HAT assay, ThioGlo1 CoA-SH fluorescence; Potency, µM (series often up to 58.9 µM), inactives show at the highest dose activity change, negative = inhibition, most hits filed as inhibitors; 390,000 tested, 0.21% active; further: on the % scale 0 is the no-effect control and ±100 the full control effect
#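 qHTS, 1536-well. 20nM enzyme, pH 7.5 HEPES/EDTA/Tween-20 buffer; 15 min compound preinc., RT. Start: 75uM H3(1-25), 70uM AcCoA, 50uM ThioGlo1. Read Ex340/Em540 at t=0 (autofluorescence flag) and t=20 min.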
# USP1-UAF1 inh – inhibitors of human USP1/UAF1 deubiquitinase. 390,000 tested, 0.23% active. Potency, µM (series often up to 57.1 µM), for inactives: at the highest dose activity change, negative = inhibition, usual class: inhibitors. recombinant USP1/UAF1, Ub-Rhodamine cleavage fluorescence. AID 743255. O94782; further: on the % scale 0 is the no-effect control and ±100 the full control effect; nearly all actives have a fitted effect of over 60% in size
#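 High-throughput fluorogenic screen: 1nM USP1/UAF1 complex, Ub-Rho substrate 150nM final, 50mM HEPES pH 7.8 with 0.5mM EDTA, 0.1 mg/ml BSA, 1mM TCEP and 0.01% Tween-20.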
# VDR inhibitor – inhibitors of human vitamin D receptor; P11473; VDR-SRC2-3 peptide fluorescence polarization, 2 h; Potency, µM, for the others: max response, negative = inhibition, actives largely listed as inhibitors; 400,000 tested, 0.93% active; further: on the % scale 0 is the no-effect control and ±100 the full control effect
#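 Fluorescence polarization assay of small-molecule disruption of VDR binding to coregulator peptide SRC2-3. Compounds and controls pin-transferred, then read after 2 h incubation at ambient room temperature.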
# PTAP TSG101 blk – blocks PTAP/TSG101 interaction to inhibit HIV-1 budding; Potency, µM (doses to about 115 µM), without a hit: top-dose activity change, negative = inhibition, usual class: inhibitors; 340,000 tested, under 10 active; Q99816; Fluorescence polarization, FITC-PTAP peptide / Tsg101 binding; active means well fitted inhibition curve with a large enough effect in the main read-out, with a control signal flat, not every such curve was filed as active; inconclusive means small, poorly fitted or top-dose-only effect, or effect the other way, or a change in a side signal; inactive means no such curve, though single readings can be large or run the other way; further: % of control where 0% means no effect
#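 Tsg101 binding domain (10 uM final) was mixed with compound and a FITC-labeled PTAP peptide (50 nM final) in HEPES pH 7.5 buffer with NaCl, Tween 20, EDTA and TCEP; fluorescence polarization was read after 20 min at r.t.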
# PLK1 PBD block – inhibitors of human PLK1 polo-box domain binding. P53350. Plk1 PBD binding of FITC phosphopeptide, fluorescence polarization. Potency, µM, for inactives: max response, negative = inhibition, most hits filed as inhibitors. 360,000 tested, 2.8% active; further: series mostly up to about 57 µM; on the % scale 0 is the no-effect control and ±100 the full control effect; nearly all actives have a fitted effect of over 65% in size
# Target sequence (P53350 whole entry, looked up, the tested form may be a part): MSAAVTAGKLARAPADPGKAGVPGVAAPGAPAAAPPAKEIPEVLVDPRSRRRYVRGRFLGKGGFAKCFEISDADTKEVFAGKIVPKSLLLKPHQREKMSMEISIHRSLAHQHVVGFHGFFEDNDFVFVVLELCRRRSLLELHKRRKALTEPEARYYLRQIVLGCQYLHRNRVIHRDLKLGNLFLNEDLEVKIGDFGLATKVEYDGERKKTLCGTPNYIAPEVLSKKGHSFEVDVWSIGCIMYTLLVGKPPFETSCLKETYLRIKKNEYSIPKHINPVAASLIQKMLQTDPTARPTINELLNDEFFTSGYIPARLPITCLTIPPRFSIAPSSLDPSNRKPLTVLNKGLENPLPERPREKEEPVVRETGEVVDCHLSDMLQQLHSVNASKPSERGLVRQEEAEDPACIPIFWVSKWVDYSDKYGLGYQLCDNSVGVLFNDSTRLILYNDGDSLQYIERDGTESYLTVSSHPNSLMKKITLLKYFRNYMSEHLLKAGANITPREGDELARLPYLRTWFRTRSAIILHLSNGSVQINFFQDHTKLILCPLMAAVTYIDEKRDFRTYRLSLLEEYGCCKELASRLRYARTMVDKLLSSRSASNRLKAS
# Starred values were filed as active, the others as inactive; ? = inconclusive; . = no result given. Unless noted, the call rests on the fitted dose curve; in most records, active means well fitted curve in the direction sought with a large enough effect; inconclusive means small, poorly fitted or top-dose-only effect, or another doubt; inactive means no such curve, though single readings can be large; an effect the other way counts as inactive or inconclusive. Potency means the concentration at half of the fitted maximal effect.
SMILES,GCN5L2 inh,USP1-UAF1 inh,VDR inhibitor,PTAP TSG101 blk,PLK1 PBD block
O=C(c1ccco1)[C@@H]1[C@@H]2C(=O)N(c3ccc(Br)cc3)C(=O)[C@@H]2C2c3ccccc3C=CN21 (stereo partly specified),-6%,16µM*,-13%,-14%,?
N[C@@H]1C(O)OC(CO)C(O)C1O (stereo partly specified),8%,.,-8%,.,.
COc1ccc(C(=O)COC(=O)CN2C(=O)C3C4CCC(C4)C3C2=O)cc1 (stereo unspecified),-11%,-14%,-20%,1%,24µM*
CNc1ccc(Br)cc(C(=O)/C=C/c2cc(OC)ccc2OC)c1=O,?,?,?,0%,-28%
N=C1CCCN1c1ccccc1O,-3%,-5%,-3%,-5%,1%
Cn1c(=O)c2c(n3ncnc13)NC(=O)CC2c1cccc(F)c1 (stereo unspecified),5%,-2%,-2%,.,.
CCCCC(c1nc2ccccc2[nH]1)n1c(-c2ccccc2)nc2ccccc21 (stereo unspecified),.,.,.,.,5%
O=C(NCc1ccccc1)c1nc(S(=O)(=O)Cc2ccccc2)ncc1Cl,?,-22%,?,3%,?
CCCOc1ccc(/C=C/c2[nH]c(=O)[nH]c(=O)c2[N+](=O)[O-])cc1OCC,-11%,-11%,-13%,?,-1%
O=C(Cn1nc(-c2ccc(Cl)cc2)c2ccccc2c1=O)NCC1CCCO1 (stereo unspecified),-1%,-17%,?,-6%,13µM*
Cc1ccc(C)c(S(=O)(=O)NCCc2csc(-c3ccc(Cl)cc3)n2)c1,-10%,?,4%,.,.
COc1cc2c3nnc(-c4ccc(F)cc4)c-3cn(Cc3cccc(F)c3)c2cc1OC,-5%,?,66%,?,?
Cc1nc2c(C(=O)NCc3ccccc3Cl)c[nH]n2c(=O)c1Cl,-17%,-29%,-16%,-9%,30µM*
CCOC(=O)c1nc(N)c(C(=O)OCC)[nH]1,-6%,-16%,-11%,0%,11µM*
O=C(CNS(=O)(=O)c1ccccc1)N/N=C\c1ccc(Cl)cc1,4%,-11%,-18%,2%,24µM*
Cc1cccc(NC(=O)Cc2ccc(NC3=NC4CS(=O)(=O)CC4S3)cc2)c1 (stereo unspecified),22µM*,-18%,-3%,-2%,3%
COc1ccccc1C(=O)Nc1cccc(NC(C)=O)c1,-1%,3%,-5%,1%,3%
CSc1nc(-c2cccs2)c(C#N)c(=O)[nH]1,-5%,-8%,9%,?,-15%
Cc1ccccc1NC(=S)c1ccc2ccccc2n1,-12%,-21%,8%,2%,2.7µM*
O=C(CCS(=O)(=O)c1ccc(Br)s1)Nc1cc(C(F)(F)F)cc(C(F)(F)F)c1,-23%,-11%,-18%,.,.
CCCn1c(=O)c2ccccc2n2c(=S)[nH]nc12,-6%,-6%,2%,-4%,-12%
CC(C)C1=CC2=CC[C@@H]3[C@](C)(CCC[C@@]3(C)C(=O)O)[C@H]2CC1,13%,.,?,.,.
CCOc1ccccc1CN1[C@@H](c2ccc(OC)cc2)CC(C(=O)OC)(C(=O)OC)[C@H]1c1ccccc1,.,.,.,.,-10%
O=C(NCCc1csc(-c2ccccc2)n1)c1ccco1,?,-19%,?,-4%,11µM*
COc1ccc(S(=O)(=O)N(CCO)c2ccccc2CN(C)CC=Cc2ccc(Cl)cc2)cc1,9%,.,-19%,.,.
SMILES,GCN5L2 inh,USP1-UAF1 inh,VDR inhibitor,PTAP TSG101 blk,PLK1 PBD block
O=C1CCn2c1c(O)c1ccccc1c2=O,.,5µM*,-3%,-11%,-17%
CC1=C(SCc2ccccc2)C(=O)c2ccccc2C1=O,.,16µM*,14µM*,-10%,4.7µM*
Cc1ccc([N+](=O)[O-])cc1S(=O)(=O)N1CCNCC1,-6%,-5%,-26%,-1%,15µM*
Clc1ccccc1Nc1ncnc2c1nc1n2CCCCC1,7%,-23%,3%,.,.
COc1cc(/C=C2\SC(=S)N(CCC(=O)N3CCCCC3)C2=O)cc(OC)c1OC,-4%,-16%,2%,-6%,1%
Cc1ccc(-c2c(C(=O)Nc3ccc(F)c(F)c3)oc(=O)c3ccccc23)cc1,-20%,-21%,1%,.,.
O=c1c2cc(F)ccc2sn1-c1ccccc1,1.1µM*,-6%,20µM*,-9%,1.1µM*
Cc1ccccc1-c1nnn(CC(=O)Nc2sc3c(c2C#N)CCC(C(C)(C)C)C3)n1 (stereo unspecified),-1%,-11%,-8%,.,.
CCOC(=O)c1c(-c2ccccc2)csc1NC(=O)CSc1ccccc1,-15%,-3%,-13%,2%,-1%
COc1ccc(Cn2ccc3nc(C)c(C(=O)NCc4ccc(SC)cc4)cc3c2=O)cc1,1%,-23%,-3%,.,.
CCCCC(=O)Nc1sc(C(=O)N(CC)CC)c(C)c1C(=O)OC,?,-19%,22µM*,-9%,4.7µM*
Cc1ccc(NC(=O)c2c(NC(=O)c3ccc(F)cc3)sc3c2CCCC3)cc1C,-13%,5%,79µM*,.,.
Oc1ccccc1N=Cc1c(O)ccc2ccccc12,-7%,?,-16%,?,37%
CCOC(=O)C(Cc1ccccc1)NC(=O)CCc1nnc2ccc(N3CCCCC3)nn12 (stereo unspecified),-1%,-13%,-3%,-1%,-1%
O=C(CCn1nc(-c2ccccc2)c2ccccc2c1=O)Nc1ccccc1,1%,-16%,-6%,.,.
Cc1cc2nc3c(=O)[nH]c(=O)nc-3n(CC(O)C(O)C(O)COP(=O)(O)O)c2cc1C (stereo unspecified),?,.,-17%,.,.
Cc1ccc2c(c1)[nH]c1c(=O)n(Cc3ccco3)cnc12,3%,-31%,?,-1%,27µM*
Cc1noc(C)c1-c1cncnc1N(C)Cc1ccco1,-4%,.,?,.,.
CN1CCC(N(C)C(=S)NC(=O)c2cc(-c3cccc(Br)c3)nc3ccccc23)CC1,-1%,-9%,-28%,-4%,21µM*
Cc1ccc(NC(=O)Cc2c(C(=O)O)n(C)c3ccccc23)cc1F,-6%,-22%,-17%,-3%,24µM*
O=C(NCc1ccccc1Cl)C1CCN(C(=O)N2CCOc3ccccc32)CC1,-2%,?,-2%,.,.
O=C(CCC1CCCC1)N1CCN(C(=O)COc2ccccc2)CC1,0%,-13%,-27%,-5%,24µM*
Cc1cccc(NC(=O)C(NS(=O)(=O)c2ccc3c(c2)CCC(=O)N3)c2ccccc2)n1 (stereo unspecified),-1%,-2%,-7%,-4%,13µM*
Cc1cc(N2CCN(c3ccccc3)CC2)nc2ccccc12,-2%,?,22%,-2%,2%
Cc1cn([C@H]2C[C@H](O)[C@@H](CNCc3cccn3-c3ccncc3)O2)c(=O)[nH]c1=O,.,-15%,.,.,1.1µM*
CC(O)(C#CCN1CCCCCC1)c1ccccc1 (stereo unspecified),0%,-20%,-12%,0%,30µM*
